PubChem BioAssay

Experiments:
[1] = test system: Human papillomavirus type 1a protein E7 (residues 44-93); assay: small molecules binding HPV E7 44-93 – biochemical, small-molecule microarray, residues 44-93, 635 nm fluorescence, primary screen (AID 1108); conditions: fluorescence 635 nm, higher = more signal;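 further: E7 fragment applied at 1 µg/mL in TBST for 1 h at 4 C; score combines spot fluorescence with its signal to noise ratio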
[2] = hepatitis C replication reporter changes, two-sided – Huh7 cells, luciferase reporter, HCV replication inhibitor project, primary screen (AID 1109); conditions: Huh7 HCV replicon luciferase reporter, 48 h; higher = more signal;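 further: huh7 hepatoma cells harbouring a luciferase neomycin HCV replicon reporter; luciferase luminescence as measure of HCV replicon replication; test concentration not given here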
[3] = molecular target: Left-right determination factor 2 (Homo sapiens) (UniProt O00292); assay: small molecules binding LEFTY2 protein – biochemical, small-molecule microarray, 635 nm fluorescence scan, primary screen (AID 1110); conditions: higher = more signal
Chain of Left-right determination factor 2 (Homo sapiens) (O00292 whole entry, looked up): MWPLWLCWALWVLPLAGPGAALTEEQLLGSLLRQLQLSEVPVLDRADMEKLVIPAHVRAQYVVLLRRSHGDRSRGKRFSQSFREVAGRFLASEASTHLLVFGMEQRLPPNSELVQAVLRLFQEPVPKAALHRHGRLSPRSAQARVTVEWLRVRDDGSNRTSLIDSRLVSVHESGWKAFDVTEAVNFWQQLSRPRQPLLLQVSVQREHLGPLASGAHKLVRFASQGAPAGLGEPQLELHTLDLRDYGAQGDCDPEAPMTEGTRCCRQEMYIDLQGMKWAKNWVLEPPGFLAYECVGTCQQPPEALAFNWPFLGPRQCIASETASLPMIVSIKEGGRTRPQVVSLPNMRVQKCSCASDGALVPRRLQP

[4] = molecular target: Calmodulin-1 (Homo sapiens) (UniProt P0DP23); assay: small molecules binding calmodulin-1 with EGTA – biochemical, small-molecule microarray, Cy5-labelled CALM1, profiling panel (AID 1111); conditions: Cy5-CALM1 binding fluorescence, higher = more signal;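 further: labelled calmodulin applied in Tris saline Tween buffer holding calcium plus EGTA and DTT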
[5] = molecular target: Calmodulin-1 (Homo sapiens) (UniProt P0DP23); assay: small molecules binding Ca-loaded calmodulin-1 – biochemical, small-molecule microarray, Cy5-labelled CALM1, plus calcium, artefact control for SMM control-protein annotation, profiling panel (AID 1112); conditions: Cy5-CALM1 binding fluorescence, higher = more signal;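 further: score merges spot fluorescence with signal to noise from triplicate slides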
[6] = probe aWnt5a binding to arrayed compounds – biochemical, biotinylated probe, 635/667 nm fluorescence, primary screen (AID 1113); conditions: small-molecule microarray, higher = more signal;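 further: score merges 667 nm fluorescence intensity with signal-to-noise per printed feature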
[7] = probe aShh binding to arrayed compounds – biochemical, biotinylated probe, 635/667 nm fluorescence, primary screen (AID 1114); conditions: small-molecule microarray, higher = more signal;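 further: probe is biotin-labelled aShh protein from a stem cell growth factor screen; measures binding of labelled protein to compounds printed on the slide; score merges feature fluorescence at 667 nm with signal-to-noise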
[8] = probe aNog binding to arrayed compounds – biochemical, biotinylated probe, 635/667 nm fluorescence, primary screen (AID 1115); conditions: small-molecule microarray, higher = more signal;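 further: probe is biotinylated aNog protein used at 0.15 µg/mL for 1 h at 4 C; z-score combines 667 nm fluorescence of each spot with its signal to noise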
[9] = molecular target: Torsin-1A-interacting protein 1 (Homo sapiens) (UniProt Q5JTV8); assay: compound microarray binding of lysate hLAP1 – cell lysate, small-molecule microarray, COS7 lysate, 635/667 nm fluorescence, primary screen (AID 1116); conditions: 635 nm fluorescence, higher = more signal
Chain of Torsin-1A-interacting protein 1 (Homo sapiens) (Q5JTV8 whole entry, looked up): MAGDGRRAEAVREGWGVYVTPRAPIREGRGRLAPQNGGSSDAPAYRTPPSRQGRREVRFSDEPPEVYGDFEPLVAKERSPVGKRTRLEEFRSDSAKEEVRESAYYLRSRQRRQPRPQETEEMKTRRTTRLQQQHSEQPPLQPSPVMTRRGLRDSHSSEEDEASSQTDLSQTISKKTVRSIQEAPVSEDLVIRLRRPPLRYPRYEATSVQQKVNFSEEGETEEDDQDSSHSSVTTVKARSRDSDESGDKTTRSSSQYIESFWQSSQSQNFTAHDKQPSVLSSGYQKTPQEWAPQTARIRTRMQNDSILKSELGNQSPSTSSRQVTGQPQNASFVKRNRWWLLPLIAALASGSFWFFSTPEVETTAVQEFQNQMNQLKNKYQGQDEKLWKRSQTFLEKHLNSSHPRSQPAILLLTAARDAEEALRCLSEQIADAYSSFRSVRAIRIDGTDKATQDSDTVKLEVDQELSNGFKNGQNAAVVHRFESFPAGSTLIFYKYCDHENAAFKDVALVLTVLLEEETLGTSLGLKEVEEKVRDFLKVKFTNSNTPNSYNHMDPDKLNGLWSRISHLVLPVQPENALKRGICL

[10] = molecular target: Alpha-bungarotoxin (Bungarus multicinctus) (UniProt P60615); assay: compounds binding labelled alpha-BTX control protein – biochemical, small-molecule microarray, Alexa647 label, 635/667 nm fluorescence, artefact control for SMM control protein annotation, profiling panel (AID 1117); conditions: alpha-BTX-A647 binding fluorescence, higher = more signal
Chain of Alpha-bungarotoxin (Bungarus multicinctus) (P60615 whole entry, looked up): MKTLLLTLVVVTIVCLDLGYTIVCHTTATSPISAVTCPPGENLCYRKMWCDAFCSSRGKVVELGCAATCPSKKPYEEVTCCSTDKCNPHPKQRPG

SMILES	composite z-score [1]	z-score [2]	composite z-score [3]	composite z-score [4]	composite z-score [5]	composite z-score [6]	composite z-score [7]	composite z-score [8]	composite z-score [9]	composite z-score [10]
COCCOC(=O)N1C(=O)[C@@]2(c3cc(C#Cc4ccc(OC)cc4)ccc31)[C@H](C(N)=O)[C@H]1C(=O)O[C@H](c3ccccc3)[C@H](c3ccccc3)N1[C@@H]2c1ccc(O)cc1	-0.426	-1.01	-1.58	-0.844	0.247	0.0243	-0.487	0.909	0.127	-1.05
O=C1C[C@@](C(=O)O)(c2ccc([N+](=O)[O-])cc2)[C@@H](c2ccc(CO)cc2I)N1CC12CC3CC(CC(C3)C1)C2	0.997	-3.31	-0.44	1.67	0.889	0.0206	0.0434	0.108	0.817	2.3
[N-]=[N+]=NCc1ccccc1[C@H]1OC(c2ccc(OCCCO)cc2)=N[C@@]1(Cc1ccccc1)C(=O)O	1.38	-2.64	0.115	1.46	0.484	0.0079	0.199	-0.204	0.875	0.96
O=C1O[C@@H](c2ccccc2)[C@@H](c2ccccc2)N2[C@@H](c3ccc(O)cc3)[C@]3(C(=O)Nc4ccc(C#CCCO)cc43)[C@@H](C(=O)O)[C@H]12	0.449	0.386	-0.233	2.19	0.933	0.485	0.86	2.63	1.66	2.14
C=C(CCCC)/C(=C/C[C@@H](OC(=O)c1ccncc1)c1ccc(CO)o1)c1cc(C(=O)OC)ccc1OC	0.277	-1.73	1.02	1.19	-0.759	-0.0445	-0.0011	-0.216	0.774	1.59
COc1ccc([Si](C)(C)[C@@H]2[C@@H](CCO)O[C@]3(C(=O)N(Cc4ccccc4)c4ccc(N(C=O)c5ccccc5)cc43)[C@H]2C)cc1	-0.736	-4.14	0.391	0.194	0.841	-0.117	0.0684	-0.0036	0.301	-0.525
NC(=O)NCC#Cc1ccc2c(c1)[C@]1(C(=O)N2)[C@H](c2ccccc2OCCO)N2[C@H](c3ccccc3)[C@H](c3ccccc3)OC(=O)[C@H]2[C@@H]1C(=O)N1CCCCCCC1	1.43	-0.968	1.34	2.9	1.55	1.18	0.728	3.1	4.58	3.37
O=C1OCC=C[C@H]2OC34C=CCN(Cc5ccccc5)C(=O)[C@H]3N(CCCO)C(=O)[C@@H]4[C@@H]12 (stereo not given in full)	1.22	-0.789	-0.406	1.19	0.918	0.0474	0.63	0.134	0.627	-0.162
COc1c(C)cc(-c2cc3c(c(-c4ccccc4)n2)[Si](C(C)C)(C(C)C)O[C@H]3c2ccccc2)cc1C	-0.217	-0.526	-0.009	-0.0867	-0.24	-0.006	-0.147	-0.482	0.38	0.614
CCOC1=C2C(c3ccc(C)cc3)N(S(=O)(=O)c3ccc(C)cc3)CC2n2c(=O)n(-c3ccccc3)c(=O)n2C1 (stereo not given)	1.32	-1.1	0.584	0.683	-0.332	0.0244	-0.0866	0.664	0.582	1.42
C=CC[C@]1(C(=O)O)N=C(c2ccc(OCCCO)cc2)O[C@H]1c1ccccc1CN=[N+]=[N-]	-0.907	-0.439	-0.46	0.371	0.939	-0.0977	-0.0209	-0.0554	0.371	-0.445
O[C@@H](Cc1ccccc1)[C@@H](/C=C/c1ccccc1)NCc1ccccc1Br	-1.16	-1.38	-1.56	-0.793	-0.43	-0.109	-0.17	-0.445	-0.962	-0.869
CCCCCN1CC=CC23O[C@@H]4C=CCCOC(=O)C4[C@H]2C(=O)N(CCCO)[C@@H]3C1=O (stereo not given in full)	-0.337	-0.726	-0.43	-0.162	-0.591	-0.198	-0.283	-0.0125	-0.643	-0.546
C=CC[C@@]1(C(N)=O)N=C(c2ccc(OCCCO)cc2)O[C@@H]1c1ccccc1N=[N+]=[N-]	-0.42	1.51	0.362	-0.151	-0.471	0.0825	-0.148	1.1	2.04	0.673
O=C1C2C=CC(C(O)c3ccc(-c4ccccc4)s3)N(Nc3ccccc3F)C2C(=O)N1c1ccccc1 (stereo not given)	1.37	1.78	-0.0452	1.95	1.24	-0.0758	0.274	-0.54	0.599	1.21
CC(=O)NCCCC[C@@H]1NC(=O)[C@@H]2C[C@H](C(=O)NCCCCCC[N+](C)(C)C)[C@H](c3cccc(OCCO)c3)N2C1=O	1.39	0.625	0.996	-0.145	-0.711	0.158	0.0181	-0.0585	1.05	1.75
CC(c1ccccc1)C(O)C1C=CC2C(=O)N(c3ccccc3)C(=O)C2N1Nc1ccccc1F (stereo not given)	1.4	-1.55	0.0648	-0.32	-0.539	0.0485	-0.203	-0.453	1.03	0.667
CCCCC(=O)N(Cc1ccccc1F)[C@@H]1CC(C(=O)NCCO)=C[C@H](Oc2c(I)cc(CO)cc2OC)[C@H]1O	1.42	-1.06	1.29	3.17	1.4	0.0004	0.123	-0.083	0.994	1.79

SMILES	composite z-score [1]	z-score [2]	composite z-score [3]	composite z-score [4]	composite z-score [5]	composite z-score [6]	composite z-score [7]	composite z-score [8]	composite z-score [9]	composite z-score [10]
COc1ccc([Si](C)(C)[C@@H]2[C@@H](CCO)O[C@]3(C(=O)N(Cc4cccc(N5CCCCC5=O)c4)c4ccccc43)[C@H]2C)cc1	1.34	-5.14	0.34	1.08	0.415	-0.0165	-0.0626	0	0.702	0.836
C[C@]1(C(=O)NCC(F)(F)F)c2ccccc2C(=O)N(Cc2cc(F)cc(C(F)(F)F)c2)[C@H]1c1ccc(CO)cc1	1.05	-0.906	-0.977	1.6	0.302	-0.224	0.0024	0.452	0.729	0.0035
COC(=O)[C@@]1(Cc2ccc(OC)cc2)[C@H]2c3cc(C(=O)N4CCCC4)n(C[C@H](O)CO)c3C[C@H]2CN1C(=O)c1ccccc1	0.464	-0.439	-0.416	1.14	0.91	-0.252	1.17	1.59	0.707	0.113
O=C(CS)NCCCCCNC(=O)[C@H]1C[C@H]2C(=O)N[C@@H](Cc3ccccc3)C(=O)N2[C@H]1c1cccc(OCCO)c1	0.729	-0.24	1.03	-0.137	-0.358	0.0388	-0.153	-0.259	1.12	0.656
CN(C)CCCCCCNC(=O)[C@@H]1C[C@@H]2C(=O)NCC(=O)N2[C@@H]1c1cccc(OCCO)c1	1.12	-0.358	1.36	0.138	-0.708	-0.0222	0.0948	0.107	1.88	-0.0783
Cc1ccc(N2C(=O)c3ccccc3[C@@H](C(=O)NCC(C)C)[C@@H]2c2ccc(CO)cc2)nc1	-0.369	-0.216	-1.31	-0.617	-0.259	-0.176	-0.0709	-0.518	0.219	-0.688
COC(=O)[C@@]1(Cc2ccc(F)cc2)[C@H]2c3cc(C(=O)N4CCCC4)n(CCc4ccc(OC)c(Br)c4)c3C[C@H]2CN1C(=O)c1ccccc1	0.543	-2.69	0.179	2.7	1.29	0.155	0.627	1.11	2.7	2.38
C=CCC(OC(C)=O)[C@@H]1[C@@H](N(Cc2ccc(-c3ccccc3)cc2)C(=O)c2ccc(C)cc2)c2cc(OCCCO)ccc2N1C(=O)c1ccc2ccccc2n1 (stereo not given in full)	-0.6	-0.41	0.755	-0.248	0.24	-0.14	-0.181	0.496	0.234	-0.0983
CN1C(=O)C2C(C1=O)C1C=C(c3ccc(CO)cc3)C2C(C2CC2)N1Cc1cc2c(cc1Br)OCO2 (stereo not given)	1.36	-1.11	0.72	1.68	0.6	-0.027	-0.0866	1.04	2.24	1.73
COC(=O)[C@@]1(Cc2ccc(F)cc2)[C@H]2c3cc(C(=O)N(C)C)n(CCc4c[nH]c5ccc(OC)cc45)c3C[C@H]2CN1C(=O)c1ccccc1	1.47	-1.94	-0.995	1.72	1.16	0.27	0.764	1.7	2.15	1.04
O=C1O[C@@H](c2ccccc2)[C@@H](c2ccccc2)N2[C@@H](c3ccccc3OCCO)[C@]3(C(=O)Nc4ccc(C#CC5(O)CCCCCC5)cc43)[C@@H](C(=O)NC[C@H](O)c3ccccc3)[C@H]12	1.41	-3.23	-0.24	0.819	0.923	0.0912	0.681	1.86	0.0197	0.728
C[N+](C)(C)CCCC[C@@H]1NC(=O)[C@@H]2C[C@H](C(=O)NCCCCCCNC(=O)CS)[C@H](c3cccc(OCCO)c3)N2C1=O	-0.568	-0.154	0.382	-0.485	-0.467	-0.233	-0.0553	-0.331	0.567	2.15
COCCOC(=O)N1C(=O)[C@@]2(c3cc(C#CCC(C(=O)OC)C(=O)OC)ccc31)[C@H](c1ccccc1OCCO)N1[C@H](c3ccccc3)[C@H](c3ccccc3)OC(=O)[C@H]1[C@@H]2C(=O)Nc1nc2ccccc2s1	0.678	-1.11	0.691	1.29	0.522	-0.0134	-0.0146	0.185	1.99	2.06
C#C[C@H]1Oc2ccccc2S(=O)(=O)N2CCC[C@@H]12	-0.137	-0.871	0.533	-0.982	-0.495	-0.169	0.0815	-0.1	0.0849	-0.288
COCCn1c(C(=O)N(C)C)cc2c1C[C@H]1CN(C(=O)c3ccccc3)[C@@](Cc3ccc(F)cc3)(C(=O)OC)[C@@H]21	1.3	-0.285	-0.0863	0.487	0.666	0.0559	0.385	0.873	0.153	0.305
O=C(NCC(F)(F)F)[C@@H]1c2ccccc2C(=O)N(Cc2ccccc2)[C@H]1c1ccc(CO)cc1	0.337	-0.32	-1.78	-0.189	0.621	-0.158	-0.0849	0.0056	-0.236	-0.846
CC(C)NC(=O)[C@@]1(c2ccc([N+](=O)[O-])cc2)CC(=O)N(C(C)C)[C@@H]1c1ccc(CO)cc1	0.559	-0.176	-1.86	-0.678	-0.56	-0.197	0.0899	-0.311	-0.534	-0.125
